Among all 290,000 compounds or so, about 370 (0.13%) were called active. This is one part of a sample in which actives are shown more often than they occur.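 The calls were made as follows: active = spots per cell inhibited over 60%, with over 100 cells counted and total cytoplasm intensity under 500,000; inconclusive = wells with under 100 cells, flagged as likely toxic; inactive = the rest.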 Measured potencies and affinities stand elsewhere.
Each compound was assayed against G-protein coupled receptor 55 (Homo sapiens) (UniProt Q9Y2T6) (assay: inhibition of LPI-stimulated GPR55 beta-arrestin translocation – imaging, U2OS, beta-arrestin-GFP, LPI agonist, primary screen (AID 2013;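 also: U2OS cells stably carrying GPR55 and arrestin-GFP stimulated by 5 µM LPI near EC80; imaged beta-arrestin-GFP aggregate spots per cell after agonist stimulation; plate controls were LPI-stimulated DMSO wells for no effect and DMSO wells without LPI for full effect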)). Settings: LPI antagonism, at 10 µM, hits give high values.
Sequence of G-protein coupled receptor 55 (Homo sapiens) (Q9Y2T6 whole entry, looked up): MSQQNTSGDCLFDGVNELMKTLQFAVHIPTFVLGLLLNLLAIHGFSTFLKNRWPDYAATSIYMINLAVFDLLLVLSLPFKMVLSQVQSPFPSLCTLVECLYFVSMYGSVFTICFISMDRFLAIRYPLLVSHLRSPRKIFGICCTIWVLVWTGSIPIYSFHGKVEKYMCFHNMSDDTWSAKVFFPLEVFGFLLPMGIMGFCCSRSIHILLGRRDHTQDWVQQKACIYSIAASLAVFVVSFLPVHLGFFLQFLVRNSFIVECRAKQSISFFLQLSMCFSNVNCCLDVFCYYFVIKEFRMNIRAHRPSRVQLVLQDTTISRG
Clc1ncnc2c1oc1ccccc12 was tested, and the inhibition was 26.5% (inactive).
For O=C(O)c1cccc(Nc2cc(Cl)c3nonc3c2[N+](=O)[O-])c1, the inhibition was -6.5% (inactive).
With CCOC(=O)c1sc(NC(=O)CSc2ncn(-c3ccccc3)n2)nc1C the inhibition was 14.4% (inactive).
CCc1nc(C)cn1S(=O)(=O)c1ccc(Cl)c(Cl)c1Cl was tested, and the inhibition was 18.7% (inactive).
O=C(NC12CC3CC(CC(C3)C1)C2)c1ccc([N+](=O)[O-])o1 was tested, and the inhibition was 1.3% (inactive).
With CCOC(=O)c1cc2c(=O)n3cccc(C)c3nc2n(C)c1=N the inhibition was 4.1% (inactive).
With C=C(C)CNC(=S)NNC(=O)CCn1c2ccccc2c2ccccc21 the inhibition was -10.4% (inactive).
Cc1nn(-c2ccccc2)c2[nH]c(=O)c(CNCc3ccc4c(c3)OCO4)cc12 was tested, and the inhibition was -26.6% (inactive).
With CCOC(=O)c1c(CSc2nc(C)cc(C)c2C#N)n(C)c2cc(Br)c(OC(C)=O)cc12 the inhibition was 1.8% (inactive).
In the case of CNC(=O)c1ncoc1-c1ccc(Cl)cc1, the inhibition is reported as 12.3% (inactive).
For Cc1ccc(C(C)C)cc1S(=O)(=O)NCc1ccccn1, the inhibition was 8.4% (inactive).
For COc1cccc(-n2c(=O)c3sccc3n(CC(=O)NC3CCCCC3)c2=O)c1, the inhibition was -10.7% (inactive).
With N=c1c(C(=O)NC2CCCC2)cc2c(=O)n3ccccc3nc2n1C1CCCC1 the inhibition was 8.6% (inactive).
In the case of Cc1ccc(-c2csc3ncnc(SCc4ccc(C(=O)O)cc4)c23)cc1, the inhibition is reported as 10% (inactive).
For OCCNc1cnc2ccccc2n1, the inhibition was 12.6% (inactive).
With O=C(/C=C/c1ccco1)NC(=S)Nc1ccccc1N1CCCC1 the inhibition was 23% (inactive).
For O=C(N/N=C/c1ccoc1)c1ccccc1O, the inhibition was -2.7% (inactive).
CCSc1nnc(-c2cccs2)o1 was tested, and the inhibition was -4.1% (inactive).
For COc1ccc2nc(NC(=O)CN(c3ccc(C)cc3)S(=O)(=O)c3c(C)nn(C)c3C)sc2c1, the inhibition was 22.1% (inactive).
For COc1ccc(-n2c(C)cc(C=O)c2C)cc1Cl, the inhibition was 15.8% (inactive).
With COc1ccc2c(C)cc(SCn3nnc4ccccc4c3=O)nc2c1 the inhibition was -3.7% (inactive).
For Cc1cc(C(=O)NCC(=O)O)c(C)o1, the inhibition was 2.3% (inactive).
Cn1c(=O)c(C(=O)NCCc2ccccc2)c(O)c2ccccc21 was tested, and the inhibition was 11.2% (inactive).
With Cc1ccc(SCC(=O)N(C)C2CCS(=O)(=O)C2)cc1 (stereo not drawn) the inhibition was -5.3% (inactive).
With O=[N+]([O-])c1c(Nc2cccc(O)c2)cc(Cl)c2nonc12 the inhibition was 77.1% (active).
For CCOCc1nnc(NC(=O)c2cc(OC)c(OC)cc2[N+](=O)[O-])s1, the inhibition was 1.7% (inactive).
In the case of Nc1c(S(=O)(=O)O)cc(NC(=O)c2ccccc2)c2c1C(=O)c1ccccc1C2=O, the inhibition is reported as 0.8% (inactive).
With CC(=O)Nc1ccc(S(=O)(=O)NC(CC(=O)NCCc2ccccc2)C(C)C)cc1 (stereo not drawn) the inhibition was 12.5% (inactive).
For CC(C)N1CCC(N2CCN(Cc3ccc(-c4ccc(Cl)cc4)o3)CC2CCO)CC1 (stereo not drawn), the inhibition was 0.6% (inactive).
With O=C1/C(=C\c2ccc(O)c(O)c2)C(c2ccccc2)=NN1c1ccccc1 the inhibition was -3.8% (inactive).
With CC(=O)N1CCOc2ccc(S(=O)(=O)Nc3ccc(Cl)cn3)cc21 the inhibition was -3.3% (inactive).
In the case of O=C(Cn1c(=O)c(=O)n(Cc2ccccc2)c2ccc(Cl)cc21)Nc1cccc(F)c1, the inhibition is reported as -4.5% (inactive).
For O=C(Cc1coc2ccc3ccccc3c12)NC1CCCc2ccccc21 (stereo not drawn), the inhibition was -1.1% (inactive).
With Cc1cc(NC(=O)CN(C)S(=O)(=O)c2cnc[nH]2)ccc1Br the inhibition was 0.7% (inactive).
With CCCCCCOc1ccc(OCC(O)CN2C(=O)NC(C)(C)C2=O)cc1 (stereo not drawn) the inhibition was -5.4% (inactive).
In the case of Cc1[nH]c2ccccc2c1C(=O)CSc1nc2ccccc2c(=O)n1CCCN1CCOCC1, the inhibition is reported as -7.3% (inactive).
With COc1ccc(OC)c(-n2c(C)cc(/C=C3\C(=N)N4N=C(CC(=O)N5CCOCC5)SC4=NC3=O)c2C)c1 the inhibition was 21.8% (inactive).
In the case of CC(=O)N1c2ccccc2CCc2ccc(N)cc21, the inhibition is reported as 8% (inactive).
With CC[n+]1c(/C=C/c2ccc(N(C)C)cc2)ccc2ccccc21 the inhibition was -0.1% (inactive).
In the case of C#CCOCCOCCOCCNc1nc(N2CCN(C(=O)[C@H](CCC(=O)O)n3cc(C(N)CC(C)C)nn3)CC2)nc(N2CCN(C(=O)[C@H](Cc3ccc(O)cc3)n3cc(C(N)[C@H](C)CC)nn3)CC2)n1 (stereo partly drawn), the inhibition is reported as 13% (inactive).
O=C1C=CC(=O)N1Cc1ccccc1 was tested, and the inhibition was -45% (inactive).
In the case of Cc1ccc(-c2nnc(Oc3ccc(NC(=O)c4ccccc4)cc3)c3ccccc23)cc1, the inhibition is reported as 9.6% (inactive).
CC(C)(C)OC(=O)N1CCC(NC(=O)c2[nH]cnc2C(=O)N[C@@H](Cc2ccccc2)C(=O)OCc2ccccc2)CC1 was tested, and the inhibition was 41.8% (inactive).
In the case of N#Cc1c(N)nc2c(c1-c1ccccc1)CCCC2, the inhibition is reported as 14.6% (inactive).
In the case of Cc1cc(OCC(=O)Nc2ccc(CN3CCOCC3)cc2)c2c(C)c(C)c(=O)oc2c1, the inhibition is reported as 18.4% (inactive).
For COc1cc(NC(=O)CN2C(=O)CN(C)C2=O)c(C)cc1[N+](=O)[O-], the inhibition was 10.3% (inactive).
O=C1NN(c2ccccc2)C(=O)/C1=C\c1ccccc1OCC(=O)N1CCOCC1 was tested, and the inhibition was 4.6% (inactive).
In the case of CCOC(=O)C(C)(C)NS(=O)(=O)c1ccc(Cl)c([N+](=O)[O-])c1, the inhibition is reported as 6.3% (inactive).
For COc1ccccc1OCC(=O)N1CCN(C(=O)COc2ccccc2OC)CC1, the inhibition was 2.2% (inactive).
For Cc1ccc(CN2CCN(/N=C/C(Br)=C\c3ccccc3)CC2)cc1, the inhibition was -12% (inactive).
For Cc1ccc(NC(=O)COC(=O)C2CC3C=CC2C3)cc1S(=O)(=O)N1CCCCC1 (stereo not drawn), the inhibition was 64.8% (active).
In the case of Cn1c(NC(=O)c2cc(-c3ccc4c(c3)OCO4)nc3ccccc23)cc(=O)n(C)c1=O, the inhibition is reported as 9.3% (inactive).
CCOC(=O)C1C(C(=O)OCC)C1(c1ccccc1)c1ccccc1 (stereo not drawn) was tested, and the inhibition was 94.1% (active).
N=c1c2c(ncn1Cc1ccco1)Oc1c(ccc3ccccc13)C2c1ccccc1 (stereo not drawn) was tested, and the inhibition was 65.9% (active).
For Cc1ccc(-c2ccc(/C=C3\SC(N4CCOCC4)=NC3=O)o2)cc1, the inhibition was 16.2% (inactive).
For O=C(N/N=C/c1ccc(OC(=O)c2ccccc2Cl)cc1)c1cc(O)cc(O)c1, the inhibition was 4.4% (inactive).
COc1ccc(C(=O)NC(Oc2ccccc2)C(Cl)(Cl)Cl)cc1 (stereo not drawn) was tested, and the inhibition was -6.6% (inactive).
For O=C(NCCNC(=O)c1cc(Cl)ccc1Cl)c1ccccn1, the inhibition was 3.4% (inactive).
With CCCN1C(=O)/C(=C/C=C2\N(CC)c3ccccc3C2(C)C)SC1=S the inhibition was -9% (inactive).
For CC(NC(=O)CCCCCNC(=O)N1CCn2c1nc1ccccc12)c1ccccc1 (stereo not drawn), the inhibition was 2.2% (inactive).
For Cc1ccccc1C(=O)NC(=S)NCCC1=CCCCC1, the inhibition was 1% (inactive).
O=C(c1ccccc1)N(Cc1ccccc1)Cc1ccccc1 was tested, and the inhibition was 11.6% (inactive).
In the case of Cc1ccc(/C=N/NC(=O)c2nnn(-c3nonc3N)c2C(C)C)s1, the inhibition is reported as 4% (inactive).
In the case of C/C(=N/NC(=O)CNC(=O)c1cccnc1)c1cccc([N+](=O)[O-])c1, the inhibition is reported as -4.3% (inactive).
In the case of CCCCC(NC(C)=O)c1nc2ccccc2n1CCCC (stereo not drawn), the inhibition is reported as 7.3% (inactive).
In the case of N#C/C(=C\c1ccccc1Br)C(=O)NC1CC1, the inhibition is reported as -17.2% (inactive).
c1ccc(-c2noc(CSc3nnc(Cc4cccs4)n3-c3ccccc3)n2)cc1 was tested, and the inhibition was 0.4% (inactive).
In the case of N#C/C(=C\c1ccc(N2CCOCC2)o1)C(=O)N1CCOCC1, the inhibition is reported as 100% (active).
In the case of CN(C(=O)C1CCC1C(=O)O)c1nc(-c2ccc(Cl)s2)cs1 (stereo not drawn), the inhibition is reported as 11.8% (inactive).
Cc1ccc(S(=O)(=O)N2CCN(c3nc(C(C)C)c4c(c3C#N)CC(C)(C)OC4)CC2)cc1 was tested, and the inhibition was 2.3% (inactive).
In the case of O=C(CC(=O)NCc1ccc(Cl)cc1)NCc1ccc(Cl)cc1, the inhibition is reported as 1.9% (inactive).
With Cc1nc(N2CCOCC2)c(C#N)c2c1COC(C)(C)C2 the inhibition was -9% (inactive).
For CCC(=O)N1c2ccc(S(=O)(=O)NCCc3ccc(OC)c(OC)c3)cc2CC1C (stereo not drawn), the inhibition was -31.8% (inactive).
For CC(=O)c1c(O)cc(O)cc1CC(=O)O, the inhibition was 14.6% (inactive).
With Cc1noc(NS(=O)(=O)c2ccc(NC(=O)c3cc(-c4ccccc4Cl)nc4ccccc34)cc2)c1C the inhibition was 14.9% (inactive).
In the case of COC(=O)[C@H](Cc1ccccc1)NC(=O)N1CCCCC1C (stereo partly drawn), the inhibition is reported as 11.9% (inactive).
For CC1CC(N(C(=O)c2ccco2)c2ccccc2)c2ccccc2N1 (stereo not drawn), the inhibition was 10.3% (inactive).
In the case of Cc1nc2ccccc2c2c1C(=O)N(C(C)C)C2=O, the inhibition is reported as -5.2% (inactive).
In the case of CCOC(=O)C1=C(C)NC(=O)NC1c1ccccc1Cl (stereo not drawn), the inhibition is reported as 14% (inactive).
With Cc1cc(NC(=O)C2C3C(=O)N(Cc4ccc(Cl)cc4)C(C(=O)NC4CCCCC4)C34C=CC2(C)O4)no1 (stereo not drawn) the inhibition was 9.6% (inactive).
For NS(=O)(=O)c1ccc(NNC(=O)c2ccccc2C(=O)O)cc1, the inhibition was 6.3% (inactive).
In the case of COc1ccc(C(=O)NNC(=O)c2cccc(F)c2)cc1, the inhibition is reported as -5.9% (inactive).
With COc1ccc(C2c3c(ncn(Cc4ccco4)c3=N)Oc3ccc4ccccc4c32)cc1 (stereo not drawn) the inhibition was 27.8% (inactive).
For O=C(CCCn1c(=S)[nH]c2ccc(Br)cc2c1=O)N1CCN(c2ccccn2)CC1, the inhibition was 60.6% (active).
In the case of CC1CN(C(=O)COC(=O)c2ccc(O)cc2)CC(C)O1 (stereo not drawn), the inhibition is reported as 6.6% (inactive).
With CCN1CCCC1CN(Cc1cc2cc(OC)ccc2[nH]c1=O)C(=O)NCc1ccccc1 (stereo not drawn) the inhibition was 11.3% (inactive).
For CC1(C)CC(=O)C(CC(=O)Nc2ccc(S(N)(=O)=O)cc2)=C(O)C1, the inhibition was 2.1% (inactive).
COc1cc(/C=N/OCC(=O)NC2CCCCC2C)ccc1OCc1ccc(Cl)cc1 (stereo not drawn) was tested, and the inhibition was -3.5% (inactive).
In the case of Clc1ccccc1OCCCn1ccnc1, the inhibition is reported as -2.4% (inactive).
For COc1ccc(C(=O)NCC2(c3ccc(OC)c(OC)c3)CCCC2)c(OC)c1, the inhibition was -8.5% (inactive).
Cc1ccc(-c2noc(CSc3nnc(Cc4cccs4)n3-c3ccccc3)n2)cc1 was tested, and the inhibition was 16.9% (inactive).
With CC(C)CCNc1c(-c2cccs2)nc2ccccn12 the inhibition was 8.2% (inactive).
For O=C(O)c1cc(NS(=O)(=O)c2ccc(NCc3ccccc3)c([N+](=O)[O-])c2)cc(C(=O)O)c1, the inhibition was 58.9% (inactive).

— PubChem BioAssay AID2013 (Sanford-Burnham Center for Chemical Genomics, 2009)
